PubChem BioAssay AID1494157 (National Center for Advancing Translational Sciences (NCATS), 2020)
Records with an inconclusive call do not appear. Unmarked numbers belong to inactive results. Active and inactive are the calls of the source. The call rests on the fitted dose curve.

Assay: Confirmatory qHTS for inhibitors of MERS-S pseudo-typed particle cell entry
Details: MERS-S pseudotyped particle entry, luciferase reporter; series mostly up to 57.1 µM; activity change, negative = inhibition: at the top concentration
With CCCCCCOC(=O)NC(=N)c1ccc(NCc2nc3cc(C(=O)N(CCC(=O)OCC)c4ccccn4)ccc3n2C)cc1 the Potency was 19.2 µM (active).
In the case of O=C1c2c(O)ccc(O)c2C(=O)c2c(NCCNCCO)ccc(NCCNCCO)c21, the Potency is reported as 0.961 µM (active).
With O=c1[nH]c(=O)n([C@H]2C[C@H](O)[C@@H](CO)O2)cc1C(F)(F)F the Potency was 6.81 µM (active).
With CC(C)(C)c1ccc(C(=O)CCCN2CCC(OC(c3ccccc3)c3ccccc3)CC2)cc1 the Potency was 3.41 µM (active).
In the case of CC(=O)Oc1ccccc1C(=O)Nc1ncc([N+](=O)[O-])s1, the Potency is reported as 10.8 µM (active).
In the case of Cc1nnc2n1-c1sc(CCc3ccc(CC(C)C)cc3)cc1C(c1ccccc1Cl)=NC2C (stereo not drawn), the Potency is reported as 27.1 µM (active).
Work on CCOc1cc2ncc(C#N)c(Nc3ccc(OCc4ccccn4)c(Cl)c3)c2cc1NC(=O)/C=C/CN(C)C yielded an activity change, negative = inhibition of -18.9% [at 11.2 µM].
For Oc1c(Cl)cc(Cl)c(Cl)c1Cc1c(O)c(Cl)cc(Cl)c1Cl, the Potency was 0.857 µM (active).
With COc1cc2c(cc1Cc1cccc(Cl)c1F)c(=O)c(C(=O)O)cn2[C@H](CO)C(C)C the Potency was 0.304 µM (active).
In the case of CCN(CC)Cc1cc(Nc2ccnc3cc(Cl)ccc23)ccc1O, the Potency is reported as 9.61 µM (active).
For C/C=C(/C)C(=O)O[C@H]1C(C)=CC23C(=O)C(C=C(CO)[C@@H](O)[C@]12O)[C@H]1[C@@H](C[C@H]3C)C1(C)C (stereo partly drawn), the “activity change, negative = inhibition” value was -20.2%.
With COc1cccc2c1C(=O)c1c(O)c3c(c(O)c1C2=O)C[C@@](O)(C(=O)CO)CC3OC1CC(N2CCOC(OC)C2)C(O)C(C)O1 (stereo partly drawn) the Potency was 0.215 µM (active).
For CN(C)CCOC(c1ccccc1)c1ccc(Br)cc1 (stereo not drawn), the Potency was 17.1 µM (active).
In the case of COc1cc(N)c(Cl)cc1C(=O)NC1CCN(CCCOc2ccc(F)cc2)CC1OC (stereo not drawn), the Potency is reported as 15.2 µM (active).
For CCc1c2c(nc3ccc(OC(=O)N4CCC(N5CCCCC5)CC4)cc13)-c1cc3c(c(=O)n1C2)COC(=O)[C@]3(O)CC, the Potency was 15.2 µM (active).
For CO[C@@]12[C@H](COC(N)=O)C3=C(C(=O)C(C)=C(N)C3=O)N1C[C@@H]1N[C@@H]12, the Potency was 0.961 µM (active).
In the case of C[C@@H]1CCO[C@H]2Cn3cc(C(=O)NCc4ccc(F)cc4F)c(=O)c(O)c3C(=O)N12, the Potency is reported as 0.0043 µM (active).
With COc1cc2nccc(Oc3ccc(NC(=O)C4(C(=O)Nc5ccc(F)cc5)CC4)cc3)c2cc1OC the Potency was 12.1 µM (active).
With CN(C)CC/C=C1\c2ccccc2Sc2ccc(Cl)cc21 the Potency was 8.57 µM (active).
With CC(C)(C)C(=O)OCOP(=O)(COCCn1cnc2c(N)ncnc21)OCOC(=O)C(C)(C)C the Potency was 0.0304 µM (active).
With CCCCCCCCCCCCOCCOCCOCCOCCOCCOCCOCCOCCOCCO the Potency was 7.64 µM (active).
For C[n+]1c2cc(N)ccc2cc2ccc(N)cc21 (tested in a mixture with another compound), the Potency was 1.92 µM (active).
For CNC(=O)c1cc(Oc2ccc(NC(=O)Nc3ccc(Cl)c(C(F)(F)F)c3)c(F)c2)ccn1, the Potency was 15.2 µM (active).
With Cc1oncc1C(=O)Nc1ccc(C(F)(F)F)cc1 the “activity change, negative = inhibition” value was 0%.
With CN1CCN(CCC=C2c3ccccc3Sc3ccc(S(=O)(=O)N(C)C)cc32)CC1 the Potency was 6.07 µM (active).
For C[C@@H](c1nc(-c2ccc(C#N)cc2)cs1)[C@](O)(Cn1cncn1)c1cc(F)ccc1F, the Potency was 5.41 µM (active).
In the case of CC[C@@H]([C@H](C)O)n1ncn(-c2ccc(N3CCN(c4ccc(OC[C@@H]5CO[C@@](Cn6cncn6)(c6ccc(F)cc6F)C5)cc4)CC3)cc2)c1=O, the Potency is reported as 7.64 µM (active).
For Nc1ccn([C@@H]2O[C@H](CO)[C@@H](O)C2(F)F)c(=O)n1, the Potency was 0.215 µM (active).
